From PubChem BioAssay
A selection follows.
aSyn UTR act – Activators working through SNCA 5'UTR binding (MLPCN) | alpha-synuclein 5'UTR reporter, activators screen | activity score, % (tested at 7.5 µM), hits read low | 300,000 tested, 7.1% active; in the data active = activity score below about -60%
Active calls of the source: *.

SMILES	aSyn UTR act
Cc1ccc(NC(=S)Nc2ccc3cn[nH]c3c2)cc1	-83*
Cc1ccc(C(=O)Nc2ncc(Cc3ccc(SC(F)F)cc3)s2)cc1	-163*
O=C(Nc1ccccn1)c1cccs1	-113*
CC(C)CC(=O)NC(=S)Nc1ccc(Cl)cn1	-68*
COc1ccc(CNc2ncccc2[N+](=O)[O-])cc1	-80*
CC(=O)N1CCN(c2nc3ccc(Br)cc3s2)CC1	-158*
COc1ccc(/C=N/c2c(-c3ccco3)nc3ccccn23)cc1OC	-64*
COc1cnc(-c2ccccn2)nc1N(C)c1ccccc1	89
O=C1c2ccccc2S(=O)(=O)c2cc(N3CCc4ccccc4C3)ccc21	-180*
O=C(c1cc2ccccc2oc1=O)N(Cc1cccs1)C1CCS(=O)(=O)C1 (stereo not drawn)	-104*
COc1ccc2cc(CCNC(=O)c3cccs3)c(=O)[nH]c2c1	-138*
COc1cccc2sc(N(CCCN(C)C)C(=O)c3ccc(S(=O)(=O)N4CCCc5ccccc54)cc3)nc12	64
COc1ccc2oc(=O)c(C(=O)N3CCN(c4ccccc4)CC3)cc2c1	-68*
COc1ccc(/C(C)=N/Nc2ccc(C(=O)O)cc2)cc1OC	-137*
CCOc1ccc(N(C(=O)c2ccccc2Cl)C2=NC(C)(C)CS2)cc1	-79*
Cc1nc2ccccc2nc(=O)c1NNc1ccccc1	-241*
CCC1CCCCN1S(=O)(=O)c1ccc(C(=O)Nc2nnc(-c3ccccc3Cl)o2)cc1 (stereo not drawn)	56
CCOc1ccc(N/C=C/C(=O)c2ccccc2)c([N+](=O)[O-])c1	87
Nc1ccc(-c2nc3ccc(N)cc3[nH]2)cc1	-62*
COc1ccc(CCC(=O)Nc2nc3ccccc3[nH]2)cc1	-127*
Clc1ccccc1OCc1nnc(-c2ccccc2)o1	-109*
c1ccc(C2=NN(c3ccccc3)CC2)cc1	-157*
Cc1cc2nc(SCCN3CCCC3)[nH]c2cc1C	-68*
S=c1sc2c(Cl)ncnc2n1-c1ccccc1	93
O=c1[nH]c(=O)c2nc3c4ccccc4c4ccccc4c3nc2[nH]1	-70*
SMILES	aSyn UTR act
Clc1ccc(-c2nnc(-c3ccc(Br)o3)o2)c(Cl)c1	-192*
COc1cccc(C(=O)N/N=C/C(Br)=C/c2ccccc2)c1	-135*
Clc1ccccc1Nc1nc(-c2cccnc2)cs1	-185*
Cc1cc(NCc2ccccn2)n2ncc(-c3ccccc3)c2n1	-155*
CC1CN(S(=O)(=O)c2cc(C(=O)NCCC3=CCCCC3)ccc2Cl)CC(C)O1 (stereo not drawn)	-85*
O=C(NCc1csc(-c2ccccc2)n1)c1ccco1	-85*
CCO[C@@H]1OC(C(=O)NCc2nc3ccccc3[nH]2)=C[C@H](C(C)(C)C)[C@H]1CCCO	85
O=C(/C=C/c1ccccc1)NCCC1=CCCCC1	-194*
O=C(Nc1ccc(-c2cn3c(n2)SCC3)cc1)c1ccc2ccccc2n1	-186*
Cc1ccc(C(=O)Nc2cccc(O)c2)cc1S(=O)(=O)N1CCCCCC1	-139*
O=C(Nc1nnc(C2CCCCC2)s1)c1cccs1	-163*
NC(=O)C1(N2CCCCC2)CCN(C2CC(=O)NC2=O)CC1 (stereo not drawn)	-86*
Cc1cc(NC(=O)CC2CCCC2)ccc1Br	-123*
COc1ccccc1-n1cc2c([N+](=O)[O-])cc([N+](=O)[O-])cc2n1	-69*
COC(=O)[C@H](Cc1ccccc1)NC(=O)c1cc(COc2c(F)cccc2F)on1	-85*
CCCCOc1ccc(C(=O)Nc2ccc3c(c2)OCO3)cc1	-93*
Oc1nc(Nc2ccccc2)sc1/C=C1\C=Nc2ccccc21	-112*
Cn1cc(-c2nnc(-c3ccccc3)o2)c2ccccc21	-64*
O=c1c(Cl)c(O)c2cccc3c4ccccc4n1c23	-64*
N/C(=N\OC(=O)c1cccc2ccccc12)c1cccnc1	-184*
C=CCN1C(=O)C(=O)N(Cc2nc3ccccc3s2)C1=O	-118*
CC(=O)Nc1ccc(-c2csc(Nc3cccc(C)n3)n2)cc1	-182*
CC(=O)CSc1ncnc2c1oc1ccccc12	-65*
Nc1[nH]n(-c2ccccc2)c(=O)c1N=Nc1ccc2ncsc2c1	-78*
N=c1c2c(n(Cc3ccc(Br)cc3)c3c1CCC3)CCCC2	60
SMILES	aSyn UTR act
CC1CN/C(=C\C(=O)c2ccccc2)C(=O)N1 (stereo not drawn)	-110*
Cc1ccc(C)c(OCC(=O)Nc2cc(C)on2)c1	-80*
CCCCC(=O)Nc1ccc(C(=O)Nc2ccc(OC)cc2[N+](=O)[O-])cc1	61
O=C(NCCc1ccc(Cl)cc1)C1CCC(CNc2nc(=S)[nH]c3ccccc23)CC1 (stereo not drawn)	65
CCOc1ccc(NS(=O)(=O)c2cc(OC)ccc2OC)cc1	-91*
N/C(=N\OC(=O)c1ccncc1)c1cccc([N+](=O)[O-])c1	-70*
O=C(CN1CCOCC1)Nc1ccc(C2CCCCC2)cc1	-75*
N/C(=N\OC(=O)COc1ccccc1Cl)c1ccc(Cl)cc1	-90*
Cc1cc2nc(N3CCN(C(=O)c4ccco4)CC3)sc2cc1C	-129*
COc1ccc(/C=N/N=C(\N)c2nonc2N)cc1OC	-93*
